# Assay outcomes as filed in PubChem BioAssay.
# TrxR1 substrate – substrates of rat thioredoxin reductase 1; purified TrxR1 substrate turnover, NADPH consumption readout; actives 0.01% (n = 390,000); O89049; Potency, µM (series often up to 114 µM), inactives show at the highest dose activity change, negative = substrate turnover; also: nearly all actives have a fitted effect of over 50% in size
#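 Rat TrxR1, dispensed at 90 nM, was prereduced with 400 uM NADPH (final) for 5 min at ~22 deg C, then incubated with compound 15 min before 400 uM selenite. A first-read NADPH fluorescence drop versus no-compound background flagged substrates.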
# USP2a block – blocks human ubiquitin-specific protease USP2a; USP2 core, Ub-CHOP2 coupled fluorogenic reporter, 485/531; actives 0.01% (n = 330,000); Potency, µM (series often up to 38.3 µM), inactives show top-dose activity change, negative = inhibition, hits mostly inhibitors; AID 463254; O75604;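 also: plate controls were DMSO wells for no effect and full inhibition by NEM control for full effect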
#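 USP2 core (10nM final) preincubated 30min RT with compound in 20mM Tris-HCl pH 8.0, 2mM CaCl2, 2mM beta-mercaptoethanol, 0.05% CHAPS; 25nM Ub-CHOP2 plus 25nM reporter substrate added, fluorescence (Ex485/Em531) read after 60min.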
# RGS4 inh – blocks human RGS4-accelerated GTP hydrolysis. Transcreener GDP fluorescence polarization, RGS4-accelerated GTP hydrolysis. Potency, µM (top dose mostly 114 µM), inactives show at the highest dose activity change, negative = inhibition, most hits filed as inhibitors. actives 0.039% (n = 390,000). P49798; also: nearly all actives have a fitted effect of over 75% in size
#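 MLSMR compounds (23 nl, pin-transferred) preincubated 10 min at room temperature with a 500nM (2x) first reagent, then RGS4 at 900nM (2x) plus Transcreener GDP mix added; fluorescence polarization (620/688 nm) read before and after 90 min at 30 °C.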
# GALK inhibitor – inhibitors of human galactokinase. P51570. Purified GALK, Kinase-Glo residual ATP luminescence. Potency, µM (doses to about 57.5 µM), without a hit: at the top dose activity change, negative = inhibition, usual class: inhibitors. actives 0.007% (n = 270,000)
# Target sequence (P51570 whole entry, looked up): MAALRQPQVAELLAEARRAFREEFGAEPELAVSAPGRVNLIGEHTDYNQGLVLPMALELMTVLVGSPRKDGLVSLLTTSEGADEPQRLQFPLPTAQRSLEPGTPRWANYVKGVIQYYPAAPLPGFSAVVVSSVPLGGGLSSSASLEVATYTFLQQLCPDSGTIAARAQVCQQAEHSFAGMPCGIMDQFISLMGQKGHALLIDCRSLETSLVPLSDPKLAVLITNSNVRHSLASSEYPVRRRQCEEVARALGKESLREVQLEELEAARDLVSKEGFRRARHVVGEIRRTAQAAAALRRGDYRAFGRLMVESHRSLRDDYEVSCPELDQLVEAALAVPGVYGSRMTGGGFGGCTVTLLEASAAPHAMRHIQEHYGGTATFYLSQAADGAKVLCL
#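 Kinase-Glo Plus luminescence measured ATP left after a 1 h room-temperature reaction. The reaction used 5 nM GALK, 100 uM galactose and 35 uM ATP at pH 8.0 (20 mM HEPES, 5 mM MgCl2, 60 mM NaCl, 1 mM DTT, 0.01% BSA).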
# TrxR1 inh – blocks rat thioredoxin reductase 1 | Potency, µM (titrated, usually from 114 µM), for inactives: top-dose activity change, negative = inhibition, most hits filed as inhibitors | actives 1% (n = 390,000) | O89049 | AID 588453 | recombinant rTrxR1, NADPH fluorescence consumption, selenite substrate; also: nearly all actives have a fitted effect of over 65% in size
#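 Rat TrxR1 (90 nM in the dispensed reagent) was pre-reduced with 400 uM NADPH for 5 min at room temperature, then incubated with compound for 15 min. After 400 uM selenite was added, NADPH fluorescence (Ex 340/Em 450 nm) was followed for 8 min.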
# Eya2 inh – blocks the phosphatase activity of human Eya2. O00167. recombinant Eya2, OMFP fluorescence dephosphorylation (OMFP is methylfluorescein phosphate). Potency, µM (highest dose often 76.9 µM), without a hit: at the highest dose activity, negative = inhibition, hits mostly inhibitors. actives 0.006% (n = 330,000). AID 488837
#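 Eya2 protein (added as 0.2 uM solution) was preincubated with compound for 10 min at ambient temperature in 50 mM HEPES pH 7.5, 50 mM NaCl, 5 uM MgCl2, 0.05% BSA, 1 mM DTT. OMFP (added at 50 uM) then reacted 10 min; fluorescence read at 485/525 nm.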
# The depositor's hits bear a star; i = inactive; ? = inconclusive; nt = no result shown; ! = not active in a repeat; [ ] = dose if it differs, or a comment. Only some compounds are listed: those with a hit (about 1% of all), similar ones and a draw of the others. Calls follow the shape of the dose curve; as a rule, active = well fitted curve in the direction sought with a large enough effect; inconclusive = small, poorly fitted or top-dose-only effect, or another doubt; inactive = no such curve, though single readings can be large; an effect the other way counts as inactive or inconclusive. Unless noted, % is scaled to controls: 0 for no effect and ±100 for the full control effect; potency is read from the fitted curve at half-maximal effect.
SMILES,TrxR1 substrate,USP2a block,RGS4 inh,GALK inhibitor,TrxR1 inh,Eya2 inh
Cc1ccccc1-c1nc(CS(=O)(=O)CC(=O)NCCCN2CCCC2=O)c(C)o1,8.9%[57.1 µM],4.7%,-8.9%,-0.9%,25.1µM*,0.3%
NC(=O)c1c(NC(=O)CSc2nnc(Cc3ccccc3)n2Cc2ccco2)sc2c1CCC2,8.5%,0.9%,-44.7%,1.6%,?,5.2%
CN(CCC#N)C(=O)COC(=O)c1c2c(nc3ccccc13)/C(=C/c1ccco1)CC2,-3.2%,2.0%,?,-0.1%,5.62µM*,5.9%
CCCCc1ccc(NC(=O)COC(=O)c2ccccc2OCC(=O)Nc2ccc(Br)cc2)cc1,-0.7%,nt,nt,nt,22.9%,nt
CCN1CCC(O)(/C=C/c2ccc(C(C)C)cc2)C(C(=O)/C=C/c2ccc(C(C)C)cc2)C1 (stereo not drawn),-13.6%,nt,?,nt,7.94µM*,nt
O=C(/C=C/c1ccccc1)/C=C/c1ccccc1,-13.2%,2.3%,-41.3%,-7.3%,56.2µM*,-11.7%
C/C=C1\COC(C(=O)NCCOCCO)(C(F)(F)F)C=C1C=C1CCCCC1 (stereo not drawn),5.0%,nt,-45.6%,nt,1.58µM*,nt
O=C(CN1CCCN(S(=O)(=O)c2ccc(Br)s2)CC1)Nc1ccc(Cl)cc1,-6.8%,-2.7%,5.0%,-0.6%,-29.4%,-9.8%
CCc1ccccc1N1CC23C=CC(O2)C(C(=O)OCC(C)C)C3C1=O (stereo not drawn),8.7%[57.1 µM],-1.9%,-2.6%,-0.2%,25.2%[57.1 µM],4.0%
CCCC(=O)OCCNc1cc(SCCC(=O)OC)c2nonc2c1[N+](=O)[O-],-11.5%,-0.3%,-30.8%,0.6%,10µM*,12.7%
C[N+]1(CC(=O)c2ccc(Oc3ccccc3)cc2)CCOCC1,1.4%,nt,nt,nt,5.8%,nt
N#CC1=C(N)C(C#N)(C#N)[C@H](c2c(F)cccc2F)[C@H]2CC3(CC=C12)OCCO3,-8.6%,?,-8.9%,-0.1%,?,?
Cc1ccnc(NC(c2ccccc2)c2ccc3cccnc3c2O)c1 (stereo not drawn),9.3%[57.1 µM],nt,-38.0%,nt,-76.7%[57.1 µM],nt
Cn1c(=O)c2[nH]c(-c3ccc(S(=O)(=O)O)cc3)nc2n(C)c1=O,i,nt,26.7%[56.9 µM],nt,31.6µM*!,7.7%
O=[N+]([O-])c1c(NCCCO)cc(SCc2ccco2)c2nonc12,-14.4%,-0.1%,-13.3%,nt,14.1µM*,-12.6%
O=C(O)c1ccccc1SC1CC(=O)N(c2ccccc2)C1=O (stereo not drawn),-13.9%,3.6%,-23.7%,0.6%,?,4.6%
COc1cccc(C2C(C(=O)/C=C/c3ccco3)=C(O)C(=O)N2CCN2CCOCC2)c1 (stereo not drawn),-3.3%,0.4%,-36.4%,7.5%,10µM*,3.6%
O=C(C[n+]1cccc(Br)c1)c1ccc(Br)cc1,5.3%,nt,nt,nt,-16.4%,nt
O/C(=C\c1nc2ccccc2[nH]1)c1cccs1,4.3%,-0.6%,?,0.2%,44.7µM*,4.6%
CN(C(=O)c1ccc(OCC=C(c2ccccc2)c2ccccc2)cc1)c1ccccc1I,-7.4%,nt,12.4%,nt,-14.5%,nt
CCc1cc(=O)oc2cc(OC(=O)CN3C(=O)NC4(CCCC4)C3=O)ccc12,114.1%[57.1 µM],0.3%,-53.2%,-6.1%,?,-17.5%
COc1ccc(C(=O)C[n+]2cccc3cccc(O)c32)cc1,1.1%,nt,nt,nt,19.4%,nt
Cc1ccc(-c2[nH]c3ccccc3c2C(C[N+](=O)[O-])c2ccco2)cc1 (stereo not drawn),-2.7%,-8.3%,-33.6%,-2.0%,?,3.3%
Cc1ccc(S(=O)(=O)N2CCN(c3nc(-c4ccc(CN5CCNCC5)s4)nc4ccccc34)CC2)cc1,-6.7%,nt,-24.4%,nt,-3.3%,nt
